# Assay results reported in PubChem BioAssay AID1845226 (National Center for Advancing Translational Sciences (NCATS), 2023).
# Results filed as inconclusive are left out. Where a call stands in place of a potency, no number is given. Active and inactive are the calls of the source. The call rests on the fitted dose curve; in most records, active means well fitted inhibition curve with a large enough effect; inconclusive means small, poorly fitted or top-dose-only effect; inactive means no such curve, though single readings can be large or run the other way.
# Assay: Confirmatory fluorescence-based thiol-reactive (MSTI) qHTS assay for identification of artifact compounds
# Conditions: MSTI thiol-reactivity probe, 1 h; series mostly up to 39.2 µM
# Summary of the method: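 Thiol reactivity read as MSTI fluorescence (Ex/Em 525/598 nm) after 1 h at room temperature in PBS pH 7.4 with 2% DMSO, MSTI 4 uM. Data normalised to Acetyl-MSTI and MSTI control wells, 4-parameter Hill fit.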
# Potency means the concentration at half of the fitted maximal effect.
row,SMILES,Potency
1,Clc1ccccc1Cn1c(-c2cccs2)nc2ccccc21,inactive
2,COc1ccc(C2Nc3ccccc3C(=O)N2CC(C)(C)C)cc1COc1ccc(NC(C)=O)cc1 (stereo unspecified),inactive
3,COc1ccc(NC(=O)C(C)n2nc(-c3cc(C)ccc3C)c3c(c2=O)CCCC3)cc1 (stereo unspecified),inactive
4,COC(=O)c1cc(NC(=O)c2ccc3c(c2)NC(=O)c2ccccc2S3)cc(C(=O)OC)c1,inactive
5,O=C(O)CCc1c2ccc(=O)c(O)c-2oc2c(O)c(O)ccc12,1090 nM (active)
6,COc1ccc(-c2oc3cc(O[C@@H]4OC(CO)C(O)C(O)C4O)c(OC)c(O)c3c(=O)c2OC)cc1O (stereo partly specified),inactive
7,COc1ccc(NC(=O)CSc2nc(-c3ccccc3)nc3c2Cc2c(CO)cnc(C)c2O3)cc1Cl,inactive
8,O=C1CCCc2[nH]c(=O)c(-c3nc(-c4cccc([N+](=O)[O-])c4)cs3)cc21,3860 nM (active)
9,Cc1ccc(S(=O)(=O)Nc2ccc(F)cc2C(=O)Nc2nc(-c3ccccc3)cs2)cc1,inactive
10,O=C(Nc1cccc(Cc2ccccc2)c1)c1ccc(-c2cccc([N+](=O)[O-])c2)o1,inactive
11,O=C(Nc1nc(-c2ccccc2)cs1)c1ccccc1[N+](=O)[O-],2440 nM (active)
12,CC(C)C(=O)SCCCCCCC(=O)Nc1nc(-c2ccccc2)cs1,inactive
13,COc1cc2c(C(=O)N3CCN(c4ccc(F)cc4)CC3)cn(CC(C)C)c(=O)c2cc1OC,inactive
14,CCCCOc1ccc(C2C(=O)N(C3CCCCC3)CC(=O)N2CCCC)cc1 (stereo unspecified),inactive
15,CCCCCn1c(=O)[nH]c2cc(C(=O)Nc3ccc(F)cc3)ccc2c1=O,inactive
16,COc1ccc(CNC(=O)c2cc3sccc3n2Cc2ccc(C)cc2)cc1,inactive
